# What was measured:
# Assay in all cases: DAPPL (digital affinity profiling via proximity ligation, sequencing); 10 mM Tris-HCl pH 7.5, 50 mM NaCl, 1 mM DTT, 4% glycerol, room temperature, 30 min; GST-TFs on glutathione beads, 16-mer random dsDNA library, 0.1% formaldehyde crosslink after washing; high values mean tight binding
# FLI1 = biological target: T1, FLI1 (Homo sapiens, UniProt Q01543 1-452); conditions: protein: recombinant; tags: N-terminal GST; dsDNA, one strand shown
# T1 sequence: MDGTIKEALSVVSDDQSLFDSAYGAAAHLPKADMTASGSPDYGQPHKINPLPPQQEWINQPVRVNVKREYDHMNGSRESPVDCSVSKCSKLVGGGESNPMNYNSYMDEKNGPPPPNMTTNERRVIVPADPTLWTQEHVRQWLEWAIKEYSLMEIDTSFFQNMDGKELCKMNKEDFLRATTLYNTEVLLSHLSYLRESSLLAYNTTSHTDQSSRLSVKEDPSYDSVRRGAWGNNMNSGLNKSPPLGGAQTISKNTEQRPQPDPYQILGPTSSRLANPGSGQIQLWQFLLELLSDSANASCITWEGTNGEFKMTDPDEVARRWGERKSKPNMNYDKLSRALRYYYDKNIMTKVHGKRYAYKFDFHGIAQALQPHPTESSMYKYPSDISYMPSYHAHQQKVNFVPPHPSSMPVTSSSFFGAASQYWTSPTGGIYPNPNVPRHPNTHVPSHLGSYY
# Summary of the method: (§1)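 Binding signal is each hexamer's read frequency for a factor divided by its frequency in the tag-only sample. The factors were GST-fused human transcription factors from yeast, captured on glutathione beads, DNA-barcoded and pooled with that sample. Pools were incubated with 200 nmole of a random double-stranded 16-mer DNA library in Tris/NaCl/DTT/glycerol buffer at room temperature for 30 min, then washed, crosslinked with 0.1% formaldehyde, proximity-ligated with BsaI/T4 ligase (1 h, 37 °C), PCR-amplified and sequenced on an Illumina NextSeq500.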
# ELK1 = biological target: T2, ELK1 (Homo sapiens, UniProt P19419 1-428); conditions: protein: recombinant; tags: N-terminal GST; dsDNA, one strand shown
# T2 sequence: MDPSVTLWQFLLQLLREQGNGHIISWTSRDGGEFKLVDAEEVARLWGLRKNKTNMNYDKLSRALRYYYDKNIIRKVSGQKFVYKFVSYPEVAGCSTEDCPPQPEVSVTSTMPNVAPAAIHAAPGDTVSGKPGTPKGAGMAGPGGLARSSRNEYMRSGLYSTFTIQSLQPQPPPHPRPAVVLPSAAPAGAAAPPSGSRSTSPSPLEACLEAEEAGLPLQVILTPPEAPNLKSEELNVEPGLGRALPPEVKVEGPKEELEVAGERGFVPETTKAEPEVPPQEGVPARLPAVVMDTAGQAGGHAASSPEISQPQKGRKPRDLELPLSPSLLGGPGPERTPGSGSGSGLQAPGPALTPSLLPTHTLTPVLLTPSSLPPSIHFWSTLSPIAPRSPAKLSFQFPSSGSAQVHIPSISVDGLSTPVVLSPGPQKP
# Summary of the method: as §1
# GABPA = biological target: T3, GABPA (Homo sapiens, UniProt Q06546 1-454); conditions: protein: recombinant; tags: N-terminal GST; dsDNA, one strand shown
# T3 sequence: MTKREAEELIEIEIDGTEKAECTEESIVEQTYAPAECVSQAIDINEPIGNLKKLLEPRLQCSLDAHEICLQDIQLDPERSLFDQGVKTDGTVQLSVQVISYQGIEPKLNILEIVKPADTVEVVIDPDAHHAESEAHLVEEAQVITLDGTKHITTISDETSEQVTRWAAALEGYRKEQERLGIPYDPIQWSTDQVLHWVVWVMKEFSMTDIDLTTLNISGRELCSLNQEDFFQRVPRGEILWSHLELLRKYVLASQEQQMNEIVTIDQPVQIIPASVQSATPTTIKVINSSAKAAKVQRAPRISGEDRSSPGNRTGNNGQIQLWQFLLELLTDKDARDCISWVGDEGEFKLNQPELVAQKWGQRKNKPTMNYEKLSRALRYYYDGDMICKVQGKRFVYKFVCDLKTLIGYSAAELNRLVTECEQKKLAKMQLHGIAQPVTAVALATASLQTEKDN
# Summary of the method: as §1
# ERG = biological target: T4, ERG (Homo sapiens, UniProt P11308 1-479); conditions: protein: recombinant; tags: N-terminal GST; dsDNA, one strand shown
# T4 sequence: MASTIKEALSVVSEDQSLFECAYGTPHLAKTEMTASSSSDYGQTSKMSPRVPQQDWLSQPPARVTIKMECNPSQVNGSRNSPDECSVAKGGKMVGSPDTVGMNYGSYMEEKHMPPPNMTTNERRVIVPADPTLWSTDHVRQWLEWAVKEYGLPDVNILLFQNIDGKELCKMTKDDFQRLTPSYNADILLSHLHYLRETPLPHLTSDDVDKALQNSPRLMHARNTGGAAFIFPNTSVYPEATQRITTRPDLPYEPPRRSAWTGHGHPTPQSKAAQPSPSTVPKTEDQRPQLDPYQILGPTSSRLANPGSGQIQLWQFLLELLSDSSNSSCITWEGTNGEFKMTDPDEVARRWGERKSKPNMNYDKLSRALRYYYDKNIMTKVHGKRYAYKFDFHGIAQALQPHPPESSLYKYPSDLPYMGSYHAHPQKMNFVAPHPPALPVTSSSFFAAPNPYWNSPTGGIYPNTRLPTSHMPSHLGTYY
# Summary of the method: as §1
# ELF1 = ELF1 (Homo sapiens, UniProt P32519 1-619); conditions: protein: recombinant; tags: N-terminal GST; dsDNA, one strand shown
# Sequence of ELF1 (P32519 whole entry): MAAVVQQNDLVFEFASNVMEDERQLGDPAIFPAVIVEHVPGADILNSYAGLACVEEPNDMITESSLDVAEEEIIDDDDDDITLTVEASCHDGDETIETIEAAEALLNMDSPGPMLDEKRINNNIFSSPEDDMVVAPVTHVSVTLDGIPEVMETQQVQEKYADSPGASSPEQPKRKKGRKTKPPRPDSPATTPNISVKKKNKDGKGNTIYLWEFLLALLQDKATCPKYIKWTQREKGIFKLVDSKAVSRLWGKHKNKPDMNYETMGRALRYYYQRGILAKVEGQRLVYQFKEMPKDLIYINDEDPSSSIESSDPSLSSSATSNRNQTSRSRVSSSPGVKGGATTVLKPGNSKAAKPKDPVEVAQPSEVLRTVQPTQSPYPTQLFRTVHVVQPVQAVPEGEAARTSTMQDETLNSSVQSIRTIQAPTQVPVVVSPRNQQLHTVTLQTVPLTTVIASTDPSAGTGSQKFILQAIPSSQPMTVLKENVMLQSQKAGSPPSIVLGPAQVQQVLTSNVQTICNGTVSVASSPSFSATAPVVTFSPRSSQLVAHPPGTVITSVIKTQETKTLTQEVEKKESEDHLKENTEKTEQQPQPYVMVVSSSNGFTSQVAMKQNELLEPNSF
# Summary of the method: as §1
# EHF = biological target: T5, EHF (Homo sapiens, UniProt Q9NZC4 1-300); conditions: protein: recombinant; tags: N-terminal GST; dsDNA, one strand shown
# T5 sequence: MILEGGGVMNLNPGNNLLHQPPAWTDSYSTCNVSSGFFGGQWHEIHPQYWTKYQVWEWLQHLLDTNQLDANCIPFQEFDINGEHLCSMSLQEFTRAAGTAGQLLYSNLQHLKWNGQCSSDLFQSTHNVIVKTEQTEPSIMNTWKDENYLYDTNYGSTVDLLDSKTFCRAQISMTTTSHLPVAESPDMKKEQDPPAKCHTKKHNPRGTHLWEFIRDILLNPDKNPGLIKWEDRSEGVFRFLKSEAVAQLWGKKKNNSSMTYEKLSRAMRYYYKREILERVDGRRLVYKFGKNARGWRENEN
# Summary of the method: as §1
# SPI1 = SPI1 (Homo sapiens, UniProt P17947 1-270); conditions: protein: recombinant; tags: N-terminal GST; dsDNA, one strand shown
# Summary of the method: as §1
# SPIB = SPIB (Homo sapiens, UniProt Q01892 1-262); conditions: protein: recombinant; tags: N-terminal GST; dsDNA, one strand shown
# Sequence of SPIB (Q01892 whole entry): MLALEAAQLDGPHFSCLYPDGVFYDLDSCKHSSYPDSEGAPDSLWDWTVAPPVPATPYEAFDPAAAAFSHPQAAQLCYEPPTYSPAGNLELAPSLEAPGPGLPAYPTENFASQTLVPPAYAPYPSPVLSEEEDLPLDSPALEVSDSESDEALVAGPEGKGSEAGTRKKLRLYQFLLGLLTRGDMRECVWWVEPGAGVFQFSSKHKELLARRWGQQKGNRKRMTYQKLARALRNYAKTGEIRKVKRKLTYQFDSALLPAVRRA
# Summary of the method: as §1
# ELK3 = biological target: T6, ELK3 (Homo sapiens, UniProt P41970 1-407); conditions: protein: recombinant; tags: N-terminal GST; dsDNA, one strand shown
# T6 sequence: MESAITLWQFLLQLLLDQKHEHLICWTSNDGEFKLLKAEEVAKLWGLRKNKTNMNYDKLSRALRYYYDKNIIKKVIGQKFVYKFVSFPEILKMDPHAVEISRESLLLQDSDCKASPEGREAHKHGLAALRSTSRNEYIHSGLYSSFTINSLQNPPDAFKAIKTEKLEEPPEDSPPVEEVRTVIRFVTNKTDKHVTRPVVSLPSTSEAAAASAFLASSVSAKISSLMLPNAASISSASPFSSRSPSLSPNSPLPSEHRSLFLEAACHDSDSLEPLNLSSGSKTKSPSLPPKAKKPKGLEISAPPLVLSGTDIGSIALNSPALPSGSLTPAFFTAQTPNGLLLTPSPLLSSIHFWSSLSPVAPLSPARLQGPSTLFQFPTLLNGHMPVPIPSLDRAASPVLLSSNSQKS
# Summary of the method: as §1
# FEV = biological target: T7, FEV (Homo sapiens, UniProt Q99581 1-238); conditions: protein: recombinant; tags: N-terminal GST; dsDNA, one strand shown
# T7 sequence: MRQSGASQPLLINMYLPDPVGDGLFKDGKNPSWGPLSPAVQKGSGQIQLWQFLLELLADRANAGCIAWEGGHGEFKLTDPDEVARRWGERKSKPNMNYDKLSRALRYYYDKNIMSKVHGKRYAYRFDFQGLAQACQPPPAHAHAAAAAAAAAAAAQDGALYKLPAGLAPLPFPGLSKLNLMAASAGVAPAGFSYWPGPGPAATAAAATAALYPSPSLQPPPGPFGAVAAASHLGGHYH
# Summary of the method: as §1
# ETV5 = ETV5 (Homo sapiens, UniProt P41161 1-510); conditions: protein: recombinant; tags: N-terminal GST; dsDNA, one strand shown
# Sequence of ETV5 (P41161 whole entry): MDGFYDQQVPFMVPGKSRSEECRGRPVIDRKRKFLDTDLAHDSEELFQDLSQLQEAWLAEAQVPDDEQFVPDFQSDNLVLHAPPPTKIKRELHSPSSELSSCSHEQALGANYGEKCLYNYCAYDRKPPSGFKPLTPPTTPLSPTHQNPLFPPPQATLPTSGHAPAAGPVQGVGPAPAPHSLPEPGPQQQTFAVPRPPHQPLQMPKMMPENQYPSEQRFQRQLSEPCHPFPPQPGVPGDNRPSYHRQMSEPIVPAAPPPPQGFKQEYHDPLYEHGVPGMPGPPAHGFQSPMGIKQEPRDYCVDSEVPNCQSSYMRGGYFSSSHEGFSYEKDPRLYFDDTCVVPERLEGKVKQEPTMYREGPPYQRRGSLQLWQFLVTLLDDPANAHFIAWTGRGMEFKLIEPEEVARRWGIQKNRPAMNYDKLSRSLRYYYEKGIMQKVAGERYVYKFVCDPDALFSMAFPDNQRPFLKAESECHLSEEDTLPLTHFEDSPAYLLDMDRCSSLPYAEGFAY
# Summary of the method: as §1
# HSF1 = HSF1 (Homo sapiens, UniProt Q00613 1-529); conditions: protein: recombinant; tags: N-terminal GST; chain copies: 3; dsDNA, one strand shown
# Sequence of HSF1 (Q00613 whole entry): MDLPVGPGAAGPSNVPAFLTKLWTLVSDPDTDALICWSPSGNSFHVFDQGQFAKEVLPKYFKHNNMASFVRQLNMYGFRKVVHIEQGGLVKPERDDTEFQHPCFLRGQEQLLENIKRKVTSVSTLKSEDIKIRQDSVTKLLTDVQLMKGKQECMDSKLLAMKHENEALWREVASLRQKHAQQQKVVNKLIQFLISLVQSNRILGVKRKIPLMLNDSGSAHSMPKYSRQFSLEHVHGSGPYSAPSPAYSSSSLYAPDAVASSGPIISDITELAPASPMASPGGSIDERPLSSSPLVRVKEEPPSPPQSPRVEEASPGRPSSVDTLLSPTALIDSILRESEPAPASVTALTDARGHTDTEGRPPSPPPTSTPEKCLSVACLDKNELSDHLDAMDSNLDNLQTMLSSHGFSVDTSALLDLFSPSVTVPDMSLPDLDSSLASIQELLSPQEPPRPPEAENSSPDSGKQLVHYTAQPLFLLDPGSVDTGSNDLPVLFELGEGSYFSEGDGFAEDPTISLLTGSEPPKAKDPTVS
# Summary of the method: as §1
# SPIC = biological target: T8, SPIC (Homo sapiens, UniProt Q8N5J4 1-248); conditions: protein: recombinant; tags: N-terminal GST; dsDNA, one strand shown
# T8 sequence: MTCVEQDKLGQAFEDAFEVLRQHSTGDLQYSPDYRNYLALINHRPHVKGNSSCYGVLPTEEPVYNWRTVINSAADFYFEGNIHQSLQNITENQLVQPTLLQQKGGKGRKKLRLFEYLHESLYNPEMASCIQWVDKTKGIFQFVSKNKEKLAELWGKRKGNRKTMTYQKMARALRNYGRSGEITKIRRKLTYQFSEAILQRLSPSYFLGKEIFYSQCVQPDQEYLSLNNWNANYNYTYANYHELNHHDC
# Summary of the method: as §1
# ELF4 = ELF4 (Homo sapiens, UniProt Q99607 1-663); conditions: protein: recombinant; tags: N-terminal GST; dsDNA, one strand shown
# Sequence of ELF4 (Q99607 whole entry): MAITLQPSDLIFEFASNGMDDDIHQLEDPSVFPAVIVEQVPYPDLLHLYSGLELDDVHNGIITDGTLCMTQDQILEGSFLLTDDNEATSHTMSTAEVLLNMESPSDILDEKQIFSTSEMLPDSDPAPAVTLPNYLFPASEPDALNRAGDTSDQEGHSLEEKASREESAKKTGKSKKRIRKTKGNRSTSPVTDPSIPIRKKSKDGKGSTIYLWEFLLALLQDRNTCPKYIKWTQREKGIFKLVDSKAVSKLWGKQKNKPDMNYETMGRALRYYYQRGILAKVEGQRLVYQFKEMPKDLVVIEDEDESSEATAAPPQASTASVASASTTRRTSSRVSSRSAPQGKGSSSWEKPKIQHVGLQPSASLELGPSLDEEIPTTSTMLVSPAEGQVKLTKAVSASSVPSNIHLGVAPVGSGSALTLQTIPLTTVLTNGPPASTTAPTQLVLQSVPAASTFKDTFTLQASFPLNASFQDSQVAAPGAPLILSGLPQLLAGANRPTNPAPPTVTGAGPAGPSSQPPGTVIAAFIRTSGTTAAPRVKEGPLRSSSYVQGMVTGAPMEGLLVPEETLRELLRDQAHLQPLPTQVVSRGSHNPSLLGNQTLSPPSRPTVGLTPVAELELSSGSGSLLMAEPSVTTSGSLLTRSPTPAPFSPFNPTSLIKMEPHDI
# Summary of the method: as §1
# ELK4 = biological target: T9, ELK4 (Homo sapiens, UniProt P28324-2 1-405); conditions: protein: recombinant; tags: N-terminal GST; dsDNA, one strand shown
# T9 sequence: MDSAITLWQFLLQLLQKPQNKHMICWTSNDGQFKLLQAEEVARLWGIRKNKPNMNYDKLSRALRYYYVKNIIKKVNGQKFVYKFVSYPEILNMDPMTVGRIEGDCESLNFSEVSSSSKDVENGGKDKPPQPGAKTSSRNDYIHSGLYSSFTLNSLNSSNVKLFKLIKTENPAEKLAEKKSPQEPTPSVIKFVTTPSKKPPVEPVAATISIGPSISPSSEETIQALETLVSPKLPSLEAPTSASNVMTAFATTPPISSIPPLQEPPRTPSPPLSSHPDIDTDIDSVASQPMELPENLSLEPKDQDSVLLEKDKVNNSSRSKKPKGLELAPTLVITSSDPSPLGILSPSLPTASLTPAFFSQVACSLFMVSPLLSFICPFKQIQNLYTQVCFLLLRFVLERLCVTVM
# Summary of the method: as §1
# ETV2 = biological target: T10, ETV2 (Homo sapiens, UniProt O00321 1-342); conditions: protein: recombinant; tags: N-terminal GST; dsDNA, one strand shown
# T10 sequence: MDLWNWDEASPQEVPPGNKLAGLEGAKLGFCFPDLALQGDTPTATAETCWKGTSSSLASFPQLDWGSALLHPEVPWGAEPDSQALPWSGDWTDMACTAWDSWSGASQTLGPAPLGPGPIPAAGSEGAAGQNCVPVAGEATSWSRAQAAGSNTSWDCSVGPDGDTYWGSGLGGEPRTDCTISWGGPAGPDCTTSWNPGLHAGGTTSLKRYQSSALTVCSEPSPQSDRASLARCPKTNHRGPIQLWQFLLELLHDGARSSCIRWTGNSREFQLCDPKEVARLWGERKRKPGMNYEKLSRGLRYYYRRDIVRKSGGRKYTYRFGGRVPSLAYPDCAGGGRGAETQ
# Summary of the method: as §1
# ELF3 = biological target: T11, ELF3 (Homo sapiens, UniProt P78545 1-371); conditions: protein: recombinant; tags: N-terminal GST; dsDNA, one strand shown
# T11 sequence: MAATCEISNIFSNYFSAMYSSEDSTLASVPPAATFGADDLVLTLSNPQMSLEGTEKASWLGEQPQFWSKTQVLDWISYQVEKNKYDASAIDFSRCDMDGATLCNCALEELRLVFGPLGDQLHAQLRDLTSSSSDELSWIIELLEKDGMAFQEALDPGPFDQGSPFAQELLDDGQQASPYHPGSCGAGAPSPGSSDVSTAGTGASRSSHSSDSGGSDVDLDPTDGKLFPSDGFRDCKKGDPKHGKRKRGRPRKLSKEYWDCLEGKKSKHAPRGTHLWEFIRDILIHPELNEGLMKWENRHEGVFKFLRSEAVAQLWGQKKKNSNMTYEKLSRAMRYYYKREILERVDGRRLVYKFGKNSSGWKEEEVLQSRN
# Summary of the method: as §1
# CRX = CRX (Homo sapiens, UniProt O43186 1-299); conditions: protein: recombinant; tags: N-terminal GST; dsDNA, one strand shown
# Sequence of CRX (O43186 whole entry): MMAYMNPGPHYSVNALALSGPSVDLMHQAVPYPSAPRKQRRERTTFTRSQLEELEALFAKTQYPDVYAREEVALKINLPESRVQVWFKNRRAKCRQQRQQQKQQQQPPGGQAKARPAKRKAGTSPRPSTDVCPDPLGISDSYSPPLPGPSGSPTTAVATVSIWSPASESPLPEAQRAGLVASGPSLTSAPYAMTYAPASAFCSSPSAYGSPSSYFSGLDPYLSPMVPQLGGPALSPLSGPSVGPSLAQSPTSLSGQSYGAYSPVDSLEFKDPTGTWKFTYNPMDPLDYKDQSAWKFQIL
# Summary of the method: as §1
# ETV1 = ETV1 (Homo sapiens, UniProt P50549 1-477); conditions: protein: recombinant; tags: N-terminal GST; dsDNA, one strand shown
# Sequence of ETV1 (P50549 whole entry): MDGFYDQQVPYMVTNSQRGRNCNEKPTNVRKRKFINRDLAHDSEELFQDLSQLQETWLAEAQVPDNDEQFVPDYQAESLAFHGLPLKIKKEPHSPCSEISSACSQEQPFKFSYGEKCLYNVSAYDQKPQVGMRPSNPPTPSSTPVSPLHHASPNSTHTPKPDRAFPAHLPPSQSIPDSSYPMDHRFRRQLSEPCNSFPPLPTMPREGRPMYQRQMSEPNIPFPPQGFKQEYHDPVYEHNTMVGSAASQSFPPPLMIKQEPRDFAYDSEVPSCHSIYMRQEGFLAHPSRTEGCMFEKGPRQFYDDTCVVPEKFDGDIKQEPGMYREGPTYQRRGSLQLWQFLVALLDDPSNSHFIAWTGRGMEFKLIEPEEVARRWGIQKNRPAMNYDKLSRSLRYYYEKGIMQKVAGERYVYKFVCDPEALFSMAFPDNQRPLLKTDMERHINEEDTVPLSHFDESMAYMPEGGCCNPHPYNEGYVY
# Summary of the method: as §1
sequence,measurement,setting,value
AGCTCA,binding signal,FLI1,"1.07 fold enrichment (6-mer frequency, TF over GST control)"
same,binding signal,ELK1,"1.1 fold enrichment (6-mer frequency, TF over GST control)"
same,binding signal,GABPA,"1.15 fold enrichment (6-mer frequency, TF over GST control)"
same,binding signal,ERG,"1.08 fold enrichment (6-mer frequency, TF over GST control)"
same,binding signal,ELF1,"1.2 fold enrichment (6-mer frequency, TF over GST control)"
same,binding signal,EHF,"1.21 fold enrichment (6-mer frequency, TF over GST control)"
same,binding signal,SPI1,"1.06 fold enrichment (6-mer frequency, TF over GST control)"
same,binding signal,SPIB,"1.17 fold enrichment (6-mer frequency, TF over GST control)"
same,binding signal,ELK3,"1.12 fold enrichment (6-mer frequency, TF over GST control)"
same,binding signal,FEV,"1.08 fold enrichment (6-mer frequency, TF over GST control)"
same,binding signal,ETV5,"1.1 fold enrichment (6-mer frequency, TF over GST control)"
same,binding signal,HSF1,"1.22 fold enrichment (6-mer frequency, TF over GST control)"
same,binding signal,SPIC,"1.08 fold enrichment (6-mer frequency, TF over GST control)"
same,binding signal,ELF4,"1.16 fold enrichment (6-mer frequency, TF over GST control)"
same,binding signal,ELK4,"1.27 fold enrichment (6-mer frequency, TF over GST control)"
same,binding signal,ETV2,"1.25 fold enrichment (6-mer frequency, TF over GST control)"
same,binding signal,ELF3,"1.11 fold enrichment (6-mer frequency, TF over GST control)"
same,binding signal,CRX,"1.45 fold enrichment (6-mer frequency, TF over GST control)"
same,binding signal,ETV1,"1.24 fold enrichment (6-mer frequency, TF over GST control)"
